# ± gives the standard deviation of the averaged measurements. Whole data set: some 33,000 sequences, median “E-score (rank enrichment, -0.5 to 0.5)” near -0.0075, cut for the highest 2% near 0.23. For the sample, the highest values were picked, then their nearest neighbours and some sequences at random.
# Tested on: WT Max(13-93) synthetic (M65Nle)
# Assay: PBM 8-mer E-score (E-score (rank enrichment, -0.5 to 0.5)); higher = stronger preferential binding
# Method: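 Protein binding microarray (universal PBM chip covering all 10-mers in fixed probe flanks) with chemically synthesized human Max(13-93) bHLH-LZ analogs (not full-length Max) bearing noncanonical residues (hArg, Tha, Aib, Nle at 65) and aromatic Cys staples. Read-out per 8-mer (and its reverse complement): E-score (rank-based enrichment, -0.5 to 0.5) and Z-score of median probe intensity.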
row,Sequence,PBM 8-mer E-score
1,ACGTGAAA,0.279 ± 0.041
2,ACAAACAG,-0.0244 ± 0.058
3,GCCCGCCC,0.0723 ± 0.054
4,CAAAAAAA,0.248 ± 0.0035
5,GTTTAAAA,0.0508 ± 0.026
6,GCCCGGAC,-0.319 ± 0.01
7,AAGTGCCT,-0.106 ± 0.055
8,CATTATCA,0.242 ± 0.09
9,ACCACTCC,0.0165 ± 0.045
10,GTGCTTGA,-0.0248 ± 0.16
11,CACACGTC,0.0446 ± 0.022
12,CCCTAAGC,-0.152 ± 0.068
13,CTTTTTCA,0.144 ± 0.055
14,AATTATGT,0.178 ± 0.038
15,AGGTGGAT,0.0366 ± 0.1
16,AGCGCCTC,-0.185 ± 0.038
17,CGATGCCC,-0.19 ± 0.045
18,CCAACCGC,-0.126 ± 0.13
19,TATATGAA,0.15 ± 0.097
20,GATCCACC,-0.171 ± 0.058
21,AAGCATCC,0.0408 ± 0.066
22,AGCTAACT,-0.0391 ± 0.11
23,ACGTAAAA,0.0973 ± 0.0094
24,ACGTGTCT,0.363 ± 0.00056
25,ATATGACC,-0.0408 ± 0.015

row,Sequence,PBM 8-mer E-score
1,GAATGTAA,0.163 ± 0.13
2,GCGTTTAA,0.0231 ± 0.056
3,TGCCAGAA,-0.0686 ± 0.042
4,CACGTGCC,0.472 ± 0.0067
5,ATATAAAC,0.249 ± 0.1
6,AGCAAGCC,-0.152 ± 0.033
7,ATATATGG,0.244 ± 0.055
8,ATACCACG,0.255 ± 0.015
9,CTCATAGA,-0.0903 ± 0.024
10,AAGGTTGA,0.14 ± 0.0094
11,GCAGAAGC,-0.118 ± 0.075
12,ATAACATA,0.266 ± 0.023
13,CGCTCGCC,-0.158 ± 0.02
14,CCATGTGC,0.389 ± 0.0074
15,ACACGACC,0.0326 ± 0.019
16,AATTAAAC,0.218 ± 0.018
17,ATGGCGAA,0.104 ± 0.068
18,CAACTGCA,-9e-05 ± 0.065
19,AAACAAGT,0.0146 ± 0.12
20,ACAGTATG,0.135 ± 0.041
21,CGTGGAAA,0.267 ± 0.071
22,ACGTGGCT,0.286 ± 0.018
23,CATGTGGG,0.257 ± 0.075
24,CCGTGCAG,-0.0417 ± 0.026
25,ACCACGGA,-0.207 ± 0.0078

row,Sequence,PBM 8-mer E-score
1,TGCCACAA,-0.0153 ± 0.13
2,GTTAAGTA,0.0433 ± 0.015
3,CCAAACCA,0.037 ± 0.03
4,CCCCCAGG,-0.289 ± 0.17
5,AAATGACA,0.248 ± 0.04
6,CGTACAAC,0.112 ± 0.047
7,CATAATGA,0.172 ± 0.059
8,CACACGCG,0.302 ± 0.017
9,CACACGAG,0.105 ± 0.0042
10,GACATATA,0.0052 ± 0.075
11,AAAACAGC,0.0957 ± 0.12
12,GTATTAAA,0.188 ± 0.077
13,CAGGATAC,-0.144 ± 0.019
14,AAAAATGA,0.2619 ± 0.0016
15,CTGATTAA,0.192 ± 0.081
16,CATTGTAA,0.134 ± 0.067
17,CATGGAAC,0.0484 ± 0.039
18,GGCGGGAA,0.0202 ± 0.047
19,GCCCCGTA,-0.0782 ± 0.17
20,AAACTACA,0.219 ± 0.021
21,GGCTAGAC,-0.217 ± 0.07
22,GGTTTAAC,0.0486 ± 0.048
23,CTTAAATA,0.139 ± 0.023
24,CTGCTTTA,0.169 ± 0.061
25,CATGGTCC,0.0038 ± 0.074

row,Sequence,PBM 8-mer E-score
1,AGCACTCC,0.0118 ± 0.13
2,AACGTGCA,0.283 ± 0.044
3,ATAACACG,0.307 ± 0.0054
4,GGCGGATA,-0.183 ± 0.13
5,ATGAATGG,0.311 ± 0.023
6,CCAAAAAA,0.171 ± 0.017
7,CCATCACC,0.144 ± 0.01
8,CTTAACAC,0.135 ± 0.068
9,GAGTGGGA,-0.0159 ± 0.0035
10,ACCCTGTC,-0.0879 ± 0.17
11,AAACACGA,0.19 ± 0.11
12,CCAGTGAA,-0.0413 ± 0.11
13,CTATATGA,0.0892 ± 0.063
14,GCCTTGCC,-0.201 ± 0.024
15,AAACGTGT,0.166 ± 0.05
16,AACCGTTC,-0.064 ± 0.11
17,AGATGCAA,0.152 ± 0.13
18,AACCATGT,0.2698 ± 0.00089
19,GGAAGCAC,0.0303 ± 0.0034
20,CATGTAAA,0.203 ± 0.052
21,CCCACGCA,-0.00155 ± 0.1
22,ATTTACCG,0.17 ± 0.0023
23,AAGGTTCG,0.00686 ± 0.047
24,AAAGTTAG,0.127 ± 0.044
25,CATGCTCC,0.18 ± 0.012

row,Sequence,PBM 8-mer E-score
1,GTAATGTA,0.0754 ± 0.18
2,CATGTGCG,0.296 ± 0.028
3,CAGAACCA,-0.0491 ± 0.0095
4,AAGGCTCT,-0.0744 ± 0.037
5,AAAGCAAT,0.0889 ± 0.03
6,GTATGAGA,0.109 ± 0.033
7,CTTAAGTA,0.0679 ± 0.077
8,ATTTGAAA,0.124 ± 0.0068
9,CGCTGCGC,-0.152 ± 0.14
10,AAATTATA,0.237 ± 0.0041
11,CGTGGAAC,-0.0332 ± 0.0099
12,GTTGTAGA,-0.101 ± 0.093
13,AAACTCAG,-0.0399 ± 0.035
14,TACACAAA,0.0928 ± 0.018
15,CTATGGTA,0.0296 ± 0.11
16,AATGCATG,0.257 ± 0.054
17,GGAAAGCA,-0.0514 ± 0.036
18,CACTTAGG,-0.0583 ± 0.16
19,CCCGTGCG,0.00827 ± 0.054
20,ACGTGCTG,0.212 ± 0.025
21,ACTTGATC,-0.0132 ± 0.16
22,GAAAGCCA,-0.0183 ± 0.048
23,AAAAGGGG,0.0924 ± 0.053
24,AGGCTAGG,0.0514 ± 0.046
25,GTGAAACA,0.0563 ± 0.012

row,Sequence,PBM 8-mer E-score
1,CACATGAC,0.317 ± 0.0056
2,AATGTGGG,0.18 ± 0.032
3,CGTATTCA,-0.00816 ± 0.064
4,ATACACGA,0.194 ± 0.032
5,CGTACACA,0.15 ± 0.012
6,CATGCAAC,0.287 ± 0.054
7,GATAAACA,0.138 ± 0.13
8,AATATGTA,0.138 ± 0.069
9,GTTTTAAA,0.0916 ± 0.047
10,ATGCGCAA,0.1417 ± 0.00042
11,CGCCACGA,-0.137 ± 0.15
12,AAACATGT,0.315 ± 0.018
13,ATATTACC,0.267 ± 0.029
14,TGTCTAAA,0.127 ± 0.015
15,ATTTTGCC,-0.00751 ± 0.0085
16,AATTTATA,0.301 ± 0.057
17,CGGAACAG,-0.184 ± 0.097
18,CGCATGTA,0.0311 ± 0.051
19,CCCGGAGC,-0.218 ± 0.06
20,CATGGAAG,0.251 ± 0.028
21,AGATGTGC,0.0526 ± 0.076
22,GATGTGAA,0.15 ± 0.0086
23,ACGCACGT,0.314 ± 0.041
24,TCAGATCA,-0.0835 ± 0.073
25,ACCGCACC,-0.0552 ± 0.13

row,Sequence,PBM 8-mer E-score
1,ACATATGG,0.155 ± 0.071
2,GTATAACA,0.202 ± 0.035
3,GGATGATA,-0.00911 ± 0.064
4,CGGGTTGC,-0.0971 ± 0.064
5,GATGCATA,0.0327 ± 0.027
6,ACACGTGA,0.4747 ± 0.0033
7,GAGCATAA,0.0772 ± 0.044
8,ACGTGCGA,0.229 ± 0.046
9,AGTGCAGA,0.0828 ± 0.16
10,CAAATATA,0.137 ± 0.06
11,CAGTATCG,-0.0719 ± 0.0012
12,TCGAGACA,-0.125 ± 0.06
13,GTTACATA,0.113 ± 0.0025
14,AAGTGTCA,0.0618 ± 0.14
15,AATTCCCC,0.0165 ± 0.05
16,ATTTCGCG,0.16 ± 0.065
17,CAACCCTA,0.00074 ± 0.036
18,TACATAAA,0.234 ± 0.02
19,AGTCTGGC,-0.226 ± 0.12
20,AGCATTTA,-0.11 ± 0.038
21,ACTACAAG,-0.03 ± 0.032
22,GGACTGCA,-0.017 ± 0.043
23,AAGGAGCC,-0.118 ± 0.072

# Reference: the supplement of paper PMC12636033
